Laboratory results taken from PubChem BioAssay (NCI).
Compounds without any hit were thinned out: in the full panel of roughly 83,000, 20% have a hit.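 Method: cells in 96-well plates; compound added at one concentration; 48 h incubation; percent growth measured; values under 10 scored active.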 A number with no mark means an inactive call. The source made the active and inactive calls.

Key:
Assay in all cases: NCI-60 one-dose screen, 48 h (100 = growth as untreated, 0 = no growth, -100 = all killed)
Settings in all cases: 10 µM unless noted
[1] = system: NCI-H23 lung
[2] = system: NCI-H322M lung
[3] = system: HOP-62 NSCLC
[4] = system: NCI-H460 lung
[5] = system: HOP-92 NSCLC
[6] = system: NCI-H522 lung
[7] = system: A549/ATCC NSCLC
[8] = system: 786-0 renal
[9] = system: COLO 205 colon
[10] = system: DU-145 prostate
[11] = system: K-562 leukemia
[12] = system: MALME-3M melanoma
[13] = system: MDA-MB-231 breast
[14] = system: RXF 393 renal
[15] = system: SF-268 CNS
[16] = system: SF-295 CNS
[17] = system: SF-539 CNS
[18] = system: UACC-257 melanoma
[19] = system: M14 melanoma
[20] = system: HCT-15 colon

| SMILES | growth [1] | growth [2] | growth [3] | growth [4] | growth [5] | growth [6] | growth [7] | growth [8] | growth [9] | growth [10] | growth [11] | growth [12] | growth [13] | growth [14] | growth [15] | growth [16] | growth [17] | growth [18] | growth [19] | growth [20] |
| --- | --- | --- | --- | --- | --- | --- | --- | --- | --- | --- | --- | --- | --- | --- | --- | --- | --- | --- | --- | --- |
| CCOC(=O)C1=C(C)c2ccc(OC)c(OC)c2C1 | 91.8% | 99.2% | 88.5% | 118% | 79.2% | 78.6% | 87% | 81.4% | 113% | 115% | 102% | 123% | 117% | 93.8% | 108% | 99.5% | 91.9% | 98.4% | 126% | 97.3% |
| CCCc1c(C)c2sc(=O)[nH]c2[nH]c1=O | 104% | 111% | 107% | 107% | 104% | 96% | 103% | 109% | 113% | 114% | 107% | 108% | 105% | 107% | 99.6% | 108% | 96.7% | 103% | 108% | 103% |
| CCCN1C(=O)N(CCC)C2C1NN=c1s/c(=C3\C(=O)N(C(C)C)c4ccccc43)c(=O)n12 (stereo not given) | 76% | 78% | 41.9% | 35.3% | 27.1% | 22.4% | 43.9% | -6.03% (active) | 43.8% | 53.5% | 11.3% | 36.5% | 41.8% | 12.2% | 46.8% | 22.2% | 23.1% | 53.8% | 37.8% | 24.4% |
| O=C1NC(=O)C(=Cc2cn(Cc3cn(Cc4ccc(Cl)cc4Cl)nn3)c3ccccc23)C(=O)N1 | 81.4% | 92.4% | 94.3% | 51.7% | 92.6% | 77.7% | 101% | 106% | 122% | 98.9% | 75.5% | 91.5% | 81.9% | 85.2% | 84.8% | 89.6% | 93% | 95.8% | 96.8% | 90.4% |
| O=c1oc2ccc(F)cc2c(=O)n1-c1ccc(Cl)cc1F | 4.57% (active) | 7.62% (active) | -5.38% (active) | 3.17% (active) | -14.3% (active) | -16.9% (active) | 3.43% (active) | 1.85% (active) | 11.7% | 17.1% | 7.39% (active) | -19.6% (active) | -17.2% (active) | -2.79% (active) | 12.7% | -28.5% (active) | 4.31% (active) | -17.4% (active) | 5.11% (active) | 7.49% (active) |
| CCCCOCc1cc(CN2CCN(C)CC2)c(O)c2ncccc12 | 60% | 53.9% | 32.9% | 21.9% | 57.9% | 24.9% | 35.9% | 38.1% | 85.4% | 63.9% | 50.7% | 93.4% | 47.1% | 69% | 47.9% | 58.5% | 53.3% | 51.4% | 41.2% | 25.6% |
| C1CCN(c2nc(N3CCCCC3)nc(N3CCOCC3)n2)CC1 | 95.7% | 105% | 94.3% | 109% | 112% | 78% | 87% | 97.3% | 107% | 119% | 101% | 100% | 93.9% | 107% | 105% | 111% | 113% | 97.1% | 113% | 105% |
| CC(C)Cn1c2c(c(=S)[nH]c1=O)CCC2 | 104% | 103% | 102% | 105% | 113% | 96.1% | 103% | 104% | 117% | 111% | 103% | 103% | 101% | 109% | 98.6% | 107% | 97.4% | 109% | 105% | 105% |
| C=C(C)CCC(C)N1CCC(N2CCC(C(=O)NCCc3ccccc3)CC2)CC1 (stereo not given) | 62.4% | 81% | 79% | 40.4% | 71% | 43.2% | 43.4% | 70.2% | 25.4% | 62.2% | 17% | 57.3% | 69.7% | 47.5% | 57.8% | 79.5% | 69% | 72.6% | 58% | 39.2% |
| CC[C@@H](C)[C@H](NC(=O)Cn1cc(CNC(=O)[C@@H](NC(=O)OCc2ccccc2)C(C)C)nn1)C(=O)O | 101% | 108% | 114% | 110% | 102% | 101% | 101% | 106% | 124% | 114% | 104% | 105% | 99.4% | 104% | 114% | 94.1% | 105% | 101% | 107% | 111% |
| NC(=O)CSc1nc(-c2ccc(F)cc2)cc(-c2ccco2)n1 | 98.7% | 99.9% | 108% | 110% | 101% | 94.5% | 104% | 105% | 111% | 111% | 103% | 110% | 98.3% | 118% | 104% | 102% | 110% | 109% | 98% | 107% |
| CC1=NCC2NC(=O)NC(C)=C12 (stereo not given) | 103% | 94.7% | 97.9% | 101% | 87.7% | 96.5% | 105% | 96.9% | 108% | 104% | 110% | 96% | 95% | 101% | 96.1% | 103% | 95.8% | 105% | 98.5% | 103% |
| Nc1cccc(Nc2cc(S(=O)(=O)O)c(N)c3c2C(=O)c2ccccc2C3=O)c1 | 109% | 124% | 114% | 108% | 132% | 82.5% | 102% | 111% | 110% | 119% | 101% | 105% | 107% | 119% | 101% | 118% | 101% | 97% | 103% | 96.7% |
| Nc1ccc(-c2nn3c(CCC(=O)c4nc5ncccc5[nH]4)nnc3s2)c(O)c1 | 83.1% | 87.5% | 85.7% | 93.4% | 85.4% | 81.2% | 89.6% | 99.2% | 99.6% | 96.5% | 105% | 93% | 71.2% | 84.9% | 73.5% | 97.1% | 89.1% | 101% | 96.5% | 95.8% |
| CCCCC1CCc2cccc3c(SCC(=O)N(C)c4ccc(Cl)cc4)cc[n+]1c23 (stereo not given) | 98.9% | 110% | 107% | 109% | 127% | 97.5% | 106% | 106% | 108% | 108% | 91.5% | 106% | 109% | 128% | 113% | 106% | 110% | 110% | 105% | 110% |
| CC(C)C[C@H](C(=O)N[C@H](C(N)=O)C(C)C)N1CC=CCN(OCc2ccccc2)S1(=O)=O | 111% [2.5 µM] | 105% [2.5 µM] | 99.3% [2.5 µM] | 110% [2.5 µM] | 82.9% [2.5 µM] | 86.4% [2.5 µM] | 94.5% [2.5 µM] | 102% [2.5 µM] | 105% [2.5 µM] | 131% [2.5 µM] | 100% [2.5 µM] | 113% [2.5 µM] | 93.4% [2.5 µM] | 111% [2.5 µM] | 108% [2.5 µM] | 114% [2.5 µM] | 99.9% [2.5 µM] | 91.2% [2.5 µM] | 100% [2.5 µM] | 104% [2.5 µM] |
| Cc1ccc2cccc(Oc3ccc(Nc4ncnc5onc(-c6ccccc6)c45)cc3)c2n1 | 87.9% | 88.2% | 90.4% | 73.5% | 26.3% | 72.2% | 80.6% | 101% | 59.1% | 94.4% | 76.7% | 84.1% | 72.2% | 82.8% | 91.4% | 88.1% | 79.8% | 89% | 84% | 43.4% |
| O=C(Nc1ccccc1O)c1ccc(Oc2cccc(C(=O)Nc3ccccc3O)c2)cc1 | 25.5% | 25.9% | 6.43% (active) | 1.59% (active) | 31.4% | -16% (active) | 7.58% (active) | 3.76% (active) | 93.4% | 12.1% | -29.1% (active) | 13.6% | 32% | 26.6% | 0.105% (active) | -28.5% (active) | 7.4% (active) | 10.4% | -44.5% (active) | 32.2% |
| NC(CCl)=NCCC[C@H](N)C(=O)O | 98.3% | 99.5% | 126% | 101% | 98.3% | 95.4% | 97.8% | 106% | 104% | 111% | 111% | 146% | 95.8% | 100% | 108% | 81.1% | 103% | 87.6% | 88.9% | 93.7% |
| COc1cc(-c2c3c(cn2S(=O)(=O)c2ccccc2)-c2nc(N)sc2CC3)cc(OC)c1OC | 44% | 41% | 53.5% | 6.37% (active) | 60.2% | 19.9% | 30.7% | 43.4% | -1.14% (active) | 0.0609% (active) | 8.08% (active) | 42.4% | 19.3% | 2.6% (active) | 40.7% | 11.2% | -31.8% (active) | 74% | 34.4% | 27.5% |
| CCOC(=O)C1=C(C)N=c2s/c(=C\c3cc(Cl)ccc3O)c(=O)n2C1c1ccc(OC)cc1 (stereo not given) | 88.1% | 104% | 110% | 91.6% | 69.2% | 81% | 94.9% | 94.6% | 101% | 107% | 73.8% | 109% | 95.1% | 80.9% | 107% | 111% | 118% | 101% | 88.4% | 98.6% |
| NC(CCc1nc2ccccc2c(=O)[nH]1)C(=O)O (stereo not given) | 105% | 97.8% | 103% | 108% | 108% | 91.7% | 105% | 101% | 115% | 120% | 96.7% | 104% | 103% | 115% | 106% | 104% | 105% | 105% | 105% | 101% |
| CCCCC1COc2cccc3c2N1C=C/C3=C\C(=O)N(C)c1ccccc1 (stereo not given) | 26.6% | 89.2% | 78.2% | 64% | 48.4% | 55.6% | 71.6% | 79.3% | 72.9% | 82.9% | 26.2% | 59.9% | 62.9% | 89.6% | 70.4% | 52.2% | 84% | 53% | 65.1% | 86.3% |
| Cc1c(-c2noc(-c3ccc([N+](=O)[O-])cc3)n2)no[n+]1[O-] | 86% | 88.4% | 86.1% | 103% | 85.2% | 102% | 111% | 99.5% | 113% | 99.9% | 93.7% | 99.5% | 95.4% | 102% | 92.6% | 99.9% | 97.4% | 106% | 93.8% | 93.1% |
| O=c1oc2ccc(-c3ccc(F)cc3F)cc2c(=O)n1-c1ccc(Cl)c(C(F)(F)F)c1 | 6.77% (active) | 13.1% | 6.97% (active) | 5.36% (active) | -29.4% (active) | -12.4% (active) | 7.35% (active) | 17.4% | 77.1% | 21% | 10.9% | 3.35% (active) | 56% | -3.32% (active) | 14.5% | 17.4% | 29.4% | -9.78% (active) | 21.5% | 15.8% |
| CCOC(=O)C(CC(=O)O)=C(C(=O)OCC)C(=O)OCC | 105% | 114% | 104% | 107% | 89.5% | 114% | 101% | 115% | 121% | 109% | 106% | 121% | 123% | 102% | 107% | 100% | 102% | 100% | 115% | 96.8% |
